Pf growth 48h: Primary qHTS for delayed death inhibitors of the malarial parasite plastid, 48 hour incubation; P. falciparum luciferase growth in erythrocytes, 48 h; Potency, µM (series often up to 28.7 µM), inactives show at the top dose activity change, negative = inhibition, most hits filed as inhibitors; actives 5.9% (n = 310,000); further: potency means the concentration at half of the fitted maximal effect
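Parasite viability was followed by luminescence of a genomically integrated firefly luciferase. Cultures held 0.1% parasitemia at 2% hematocrit (final), incubated under 5% CO2 at 37 C.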
Lassa entry inh: qHTS for Inhibitors of binding or entry into cells for Lassa Virus | Lassa virus pseudotype entry inhibition, cell reporter | AID 540256, 2011 | actives 1.2% (n = 300,000) | Potency, µM (doses to about 37.9 µM), without a hit: at the highest dose activity change, negative = inhibition, hits mostly inhibitors; calls by dose curve; tested in HEK293 cells; further: potency means the concentration at half of the fitted maximal effect; nearly all actives have a fitted effect of over 50% in size
MARV entry inh: qHTS for inhibitors of binding or entry into cells for Marburg Virus. Marburg virus pseudotyped entry inhibition, cell reporter. Potency, µM (highest dose often 37.8 µM), for inactives: top-dose activity change, negative = inhibition, actives largely listed as inhibitors. actives 1.8% (n = 300,000). AID 540276, 2011; calls by dose curve; tested in HEK293 cells; further: potency means the concentration at half of the fitted maximal effect
HCMV antiviral: qHTS Assay for inhibitors of the human cytomegalovirus (HCMV); actives 4.5% (n = 410,000); activity change, negative = inhibition, % at 57.5 µM; HFF cells, HCMV-luciferase reporter, 72 h; active compounds read low; AID 1259415, 2018; in the data active means activity change below about -60%; inconclusive means no clear call, values can overlap the other calls; inactive means above about -39%
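Two compound doses tested in HFFs infected with HCMV-luciferase, MOI 1 PFU/cell, 72 h at 37C. Lysate luminescence read with OneGlo; data normalized against buffer-only and 10uM Salinomycin inhibitor controls.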
HCV inh: qHTS Assay for Inhibitors of Hepatitis C Virus (HCV); Huh7.5.1 HCVcc-Cre infection, luciferase reporter, 44 h; Potency, µM (series often up to 41.8 µM), inactives show at the top dose activity change, negative = inhibition, hits mostly inhibitors; actives 3.4% (n = 340,000); AID 651820, 2012; further: potency means the concentration at half of the fitted maximal effect
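1,000 cells/well; 4 h culture; + compound; + HCVcc-Cre (~0.5 moi); 44 h; luciferase substrate, RT 15 min; read 15 sec.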
Pf growth 96h: Primary qHTS for delayed death inhibitors of the malarial parasite plastid, 96 hour incubation; actives 6.9% (n = 320,000); Potency, µM (doses to about 28.7 µM), inactives show at the top dose activity change, negative = inhibition, most hits filed as inhibitors; P. falciparum luciferase reporter growth, 96 h; further: potency means the concentration at half of the fitted maximal effect
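Two-generation exposure (96 h) targets delayed-death phenotype. Reporter parasites carrying integrated firefly luciferase, in red cells at 2% hematocrit and 0.05% parasitemia final, kept at 37 C, 5% CO2; luminescence loss indicates inhibition.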
The depositor's hits bear a star; u = inconclusive; x = not tested or not shown; [ ] = dose if it differs, or a comment. The list is not random: actives were taken first. Their share in the collection is about 14%. Unless noted, the call rests on the fitted dose curve; in most records, active means well fitted inhibition curve with a large enough effect; inconclusive means small, poorly fitted or top-dose-only effect, or another doubt; inactive means no such curve, though single readings can be large or run the other way. On the % scale 0 is the no-effect control and ±100 the full control effect.

SMILES	Pf growth 48h	Lassa entry inh	MARV entry inh	HCMV antiviral	HCV inh	Pf growth 96h
COc1ccc(Nc2oc(COc3ccc(Cl)cc3)nc2C#N)cc1	u	u	u	-78*	u	1%
COCc1cc(C)nc2sc(C(=O)Nc3ccc(OC(F)(F)F)cc3)c(N)c12	x	u	u	-6	x	x
Cc1sc2ncnc(N3CCCCC3C)c2c1C (stereo not drawn)	8%	u	u	u	u	-11%
CCC(Sc1nc(C)cc(C)n1)C(=O)Nc1nccs1 (stereo not drawn)	u	x	x	22	-3%	13µM*
CCC(=O)Nc1ccc(N2CCN(C(=O)c3cccs3)CC2)cc1	2%	x	x	17	14%	13%
CN(C)CCn1c(=O)n(Cc2ccccc2)c(=O)c2c3c(sc21)CCCCC3	-17%	u	u	0	7%	u
CCN[C@@H]1C[C@H](N)[C@H](O[C@H]2OC(CN)=CC[C@H]2N)[C@@H](O)[C@H]1O[C@H]1OC[C@@](C)(O)[C@@H](NC)[C@@H]1O	-1%	x	x	x	x	3%
COc1cc(C#Cc2c(-c3cncn3C)n(C)c3ccc(-c4ccc5cc[nH]c5c4)cc23)cc(OC)c1	x	x	x	-6	u	x
COc1cc(C(=O)OCC(=O)Nc2ccc(SC(F)F)cc2)cc(OC)c1OC	3%	0%	u	14	u	0%
CCN(CC)c1ccc(CNc2nc3ccccc3n2CCN2CCCCC2)cc1	u	u	u	-99*	11µM*	6%
O=C(/C=C/c1cccc([N+](=O)[O-])c1)NC(=S)Nc1ccc(CN2CCOCC2)cc1	12%	u	3%	-72*	4%	-26%
COCCn1c(-c2cccc(Br)c2)nc2c(c(=O)c3ccccc3n2C)c1=O	u	x	x	-17	-2%	u
CCOc1ccccc1NC(=O)c1nnn(CC(=O)Nc2ccc(OC)c(OC)c2)c1N	x	9%[46.1 µM]	x	-22	x	x
Cc1cc(C(=O)COC(=O)/C=C/c2ccco2)c(C)n1C	x	-26%[46.1 µM]	u	-14	2%	x
CCCOc1ccc(N2C(=O)CC(SC(=NC)Nc3ccc(F)cc3)C2=O)cc1 (stereo not drawn)	4%	u	u	8	6%	x
O=C(CCC1CCCC1)N1CCc2c([nH]c3ccccc23)C1c1ccc(Cl)cc1 (stereo not drawn)	x	u	x	-69*	x	x
O=C(NNC(=S)NC(=O)c1ccc(Br)cc1)c1ccc([N+](=O)[O-])cc1	20%	x	x	62	-18%	87%
O=C(OCC1OC(n2ccc(=O)[nH]c2=O)C2OC12)c1ccccc1 (stereo not drawn)	x	21%[46.1 µM]	4%[46.1 µM]	-23	9%	x
CCCNC(=O)C1CCC(Cn2c(=O)c3sccc3n(CC(=O)N3CCC(C)CC3)c2=O)CC1 (stereo not drawn)	x	3%[46.1 µM]	x	-3	x	x
CCN(CC)S(=O)(=O)c1cc(NC(=O)CSCc2c(C)noc2C)ccc1C	x	2.8µM*	u	-17	u	x
CC1(C)CC[C@]2(C(=O)n3ccnc3)CC[C@]3(C)[C@H](C(=O)C=C4[C@@]5(C)C=C(C#N)C(=O)C(C)(C)[C@@H]5CC[C@]43C)[C@@H]2C1	x	2.5µM*	2.5µM*	-101*	u	x
C=CC[C@]1(C(=O)OC)C=C[C@H](C)[C@@H](c2ccccc2)N1C(=O)C(F)(F)F	x	x	-15%[14.2 µM]	x	x	x
O=C(NCCc1ccccc1)c1ccc(Cl)c(S(=O)(=O)N2CCCC2)c1	-16%	x	x	x	10µM*	10µM*
CCOc1ccc(CCNC(=O)CCCc2nnc3n(CC(C)C)c(=O)c4sccc4n23)cc1	x	4%[46.1 µM]	x	u	x	x
O=C(CC[C@H]1O[C@@H](n2ccc(=O)[nH]c2=O)[C@H](O)[C@@H]1O)N[C@H](Cc1ccccc1)C(=O)NCC1CCCCC1	x	x	x	-16	x	x
SMILES	Pf growth 48h	Lassa entry inh	MARV entry inh	HCMV antiviral	HCV inh	Pf growth 96h
Cc1oc(CSCCSCc2cc(C(=O)O)c(C)o2)cc1C(=O)O	7%	x	x	24	18%	15µM*
CCCCn1c(N)c(N(CCOC)C(=O)C2CC(=O)N(Cc3ccco3)C2)c(=O)[nH]c1=O (stereo not drawn)	u	x	x	-15	20%	-3%
COCCNc1nnc(SC(C)C(=O)Nc2c(C)n(C)n(-c3ccccc3)c2=O)s1 (stereo not drawn)	10%	9%	9%	-28	22%	15%
O=[N+]([O-])c1cccc2c[nH]nc12	x	x	-22%	x	x	x
Nc1cc(=O)[nH]c(=O)n1CCCc1ccccc1	x	-6%[46.1 µM]	-2%[46.1 µM]	-73*	1%	x
C/C(=N\Nc1nc(C)cc(-c2ccccc2)n1)c1ccc(O)cc1	u	x	x	-89*	11µM*	0%
CC(=O)N(C)c1ccc(OCC(O)CN(c2ccccc2C)S(=O)(=O)c2ccc(C)cc2)cc1 (stereo not drawn)	13µM*	2%	-2%	-10	u	2.9µM*
CSc1ccc(CCNC(=O)CN2C(=O)COc3ccc(S(=O)(=O)N4CCCC4)cc32)cc1	x	-21%[46.1 µM]	u	-23	x	x
CCN(CC)c1ccc(C(=O)N2CCC(c3c[nH]c4ccccc34)(c3c[nH]c4ccccc34)CC2)cc1	x	u	-22%[46.1 µM]	11	x	x
Cc1ccc(/C=C/c2nnc(-c3cccs3)o2)cc1	74%	10µM*	12µM*	16	6%	220%
Clc1ccc(Nc2nc(-c3ccncc3)cs2)cc1	x	15%	7.9µM*	7	u	x
C=C1C(=O)[C@]23C[C@H]1CCC2[C@]1(C)CCC[C@@](C)(C(=O)O)C1C[C@@H]3O (stereo partly drawn)	x	x	x	-102*	x	x
O=C(Nc1nc(COc2ccccc2)cs1)C12CC3CC(CC(C3)C1)C2	x	-5%	-5%	-84*	u	u
COc1ccc(CCN(C)C(=O)/C=C/c2c(Cl)nc3ccccn23)cc1OC	12µM*	-11%	7%[46.1 µM]	24	3%	u
CN(C)CCNc1oc(-c2ccc(COc3ccc(Cl)cc3)o2)nc1C#N	x	11%[46.1 µM]	u	-32	x	x
O=C(CCC(=O)N1CCN(c2ccc(O)cc2)CC1)c1cccs1	13µM*	x	x	u	-14%	7.4µM*
CCC1CCCCN1S(=O)(=O)c1cc(C(=O)Nc2ccc(C)c(F)c2)ccc1F (stereo not drawn)	x	u	x	-91*	x	x
CN1CCc2nc(SCC(=O)OC(C)(C)C)c(C#N)cc2C1	54%	2%	u	136	4µM*	-33%
CCOC(=O)c1c(NC(=O)c2ccccc2N(C)S(=O)(=O)c2ccccc2)sc2c1CCCC2	u	u	-20%	u	u	u

Bioassay records from PubChem.
